# From PubChem BioAssay AID686970 (National Center for Advancing Translational Sciences (NCATS), 2013)
# Hit rate of the full screen: of about 360,000 compounds, about 6,000 (1.7%) were called active. A call without a number means that no potency is given here. Not shown: some 8% with an inconclusive outcome. Calls come from the whole dose curve; as a rule, active = well fitted cell-killing curve with a large enough effect; inconclusive = small, poorly fitted or top-dose-only effect, or effect the other way; inactive = flat fitted curve, though single readings scatter. The full list was thinned out, with actives kept by preference.
# Assay: qHTS for induction of synthetic lethality in tumor cells producing 2HG: qHTS for the HT-1080-NT fibrosarcoma cell line; note: nearly all actives have a fitted effect of over 55% in size
# Conditions: HT-1080-NT fibrosarcoma viability, CellTiter-Glo ATP luminescence, 48 h; series mostly up to 46.1 µM
# Source text: Unbiased genomic sequencing for 22 glioma genomes found recurrent mutation of IDH1 on chromosome 2q33, a gene encoding the cytosolic isoform of IDH1 associated with the tricarboxylic acid cycle (TCA) that catalyzes the oxidative decarboxylation of isocitrate, yielding alpha-ketoglutarate and CO2 via NADP+ to NADPH conversion. Subsequent studies confirmed the recurrent IDH mutations in up to 70% of secondary gliomas and in 10% of AML cases. In addition, the somatic mutation of cancer-associated IDH1 is a point mutation resulting in various amino-acid substituents at Arginine132 (IDH1 R132), a key residue found in the enzyme's active site that when mutated, results in the loss-of-function in metabolizing isocitrate but confers a gain-of-function to produce the oncometabolite 2-hydroxyglutarate (2HG). This in effect defines IDH1 as an oncogene and provides an extraordinary opportunity to discover chemical probes against mutant IDH1 that may translate into much needed new therapies for glioma and AML patients.
# This assay aims to perform a synthetic lethal screen for chemical probes specific for 2HG-producing tumor cells using matched paired cell lines (1) HT-1080-NT fibrosarcoma cell line that overproduces 2HG and (2) HT-1080-IDH1KD cell line which has IDH1 expression knocked-down. Desirable compounds are toxic to the NT fibrosarcoma cells but not to the IDH1KD cell line. The data in this AID corresponds to the results of the qHTS against the HT-1080-NT fibrosarcoma cell line.
# [1] Dang L, Jin S, Su SM. IDH mutations in glioma and acute myeloid leukemia. Trends of Mol Med. 2010; 16(9): 387-97.
# [2] Dang L et al. Cancer-associated IDH1 mutations produce 2-hydroxyglutarate. Nature. 2010; 465(7300):966.
# NIH Molecular Libraries Probe Production Centers Network [MLPCN]
# NIH Chemical Genomics Center [NCGC]
# Assay Submitter (PI): Lenny Dang Ph.D., Agios Pharmaceuticals
# Suspensions of trypsinized HT-1080-NT cells were dispensed into white, tissue culture-treated, solid 1536-well plates at 5uL/well (750 cells/well final concentration) in RPMI medium supplemented with 5% FBS. Plates were incubated at 37 degrees C for 2 hours, after which 23 nL of compounds or DMSO were delivered to each well using a pin tool. Plates were then incubated at 37 degrees C for an additional 48 hours. CellTiter-Glo viability reagent (Promega) was dispensed into wells (2.5uL/well) and incubated at room temperature for 10 minutes. The plates were measured on a PerkinElmer ViewLux plate reader for luminescent signal (clear filter, 1 sec exp). DMSO-treated control wells and media-only (no cells) control wells were used to normalize %Activity of identified toxic compounds; DMSO-treated wells corresponded to 0%Activity (100% viability), while media-only controls were used to normalize 100%Activity (0% viability).
# Concentration-response curves were fitted to the signals arising from the resulting luminescence. The concentration-effect curves were then classified based on curve quality (r2), response magnitude and degree of measured activity, and compounds were subsequently categorized based on their curve class.
# Potency is the fitted concentration of half-maximal effect.
row,Compound,Potency
1,c1ccc(C(c2ccccc2)N2CCN(Cc3nnnn3C3CCCCC3)CC2)cc1,inactive
2,CCCNC(=O)C1(C)CCN(Cc2ccc(Cl)c(Cl)c2)C1 (stereo unspecified),inactive
3,COc1ccc(CNC(=O)C2CCCC2)cc1,inactive
4,CS(=O)(=O)Nc1cccc(C2=NN(C(=O)c3cccc(F)c3)C(c3cccs3)C2)c1 (stereo unspecified),inactive
5,CC1(C(=O)Nc2cccc3c2CCCC3)CCN1C(=O)CCc1ccc(Cl)cc1Cl (stereo unspecified),inactive
6,N=c1c2c(-c3ccccc3)c(-c3ccccc3)oc2ncn1Cc1ccco1,23.1 µM (active)
7,C[C@H](CO)N1C[C@H](C)[C@H](CN(C)C(=O)c2ccncc2)OCc2ccccc2-c2c(n(C)c3ccccc23)C1=O,inactive
8,CCNC(=O)C1(C)CCCN1C(=O)c1ccc(N(C)C)cc1 (stereo unspecified),inactive
9,C=CCSC1=C(C#N)C(c2cc(Br)c(O)c(OC)c2)CC(=O)N1 (stereo unspecified),inactive
10,CCCC(=O)Nc1nc2ccc(NC(=O)c3c(F)c(F)c(OC)c(F)c3F)cc2s1,1.03 µM (active)
11,O=C(Nc1cc(Br)ccc1F)c1nc[nH]c1C(=O)NCc1ccccc1,inactive
12,CN(C)CCNC(=O)c1cccc(-c2cnc3c(NC=O)cc(-c4cccc(C(F)(F)F)c4)cn23)c1,20.6 µM (active)
13,CC1CCCC(C)N1C(=O)COC(=O)c1ccccc1C(=O)c1ccccc1 (stereo unspecified),inactive
14,Clc1ccc(-c2cc(-c3ccccn3)on2)c(Cl)c1,inactive
15,C(=C\c1ccccc1)/CSc1nnc(-c2cccnc2)n1Cc1ccco1,inactive
16,COC(=O)c1ccc2nc(-c3ccc(C)cc3)c(Cc3ccc(OC)cc3C)n2c1,inactive
17,O=C(Cc1ccc([N+](=O)[O-])cc1)NCCS(=O)(=O)N1CCN(c2ccccc2)CC1,inactive
18,CCc1nnc(NC(=O)c2ccc(S(=O)(=O)NC3CCCCC3)cc2)s1,6.31 µM (active)
19,CCS(=O)(=O)N1CCCC(C(=O)NCc2ccc(C)cc2)C1 (stereo unspecified),inactive
20,c1ccc(Cn2nnc3c(N4CCCCC4)ncnc32)cc1,inactive
21,N#CCSc1nc(-c2ccccc2)nc2ccc(F)cc12,inactive
22,COCc1[nH]nc2c1C(C1C=CCCC1)C(C#N)=C(N)O2 (stereo unspecified),14.1 µM (active)
23,COc1ccccc1N1CCN(C(=O)c2c(-c3c(Cl)cccc3Cl)noc2C)CC1,inactive
24,O=C1CCC(=O)N1CCC(=O)N(C(=O)NC1CCCCC1)C1CCCCC1,inactive

row,Compound,Potency
1,CC(=O)C[C@@H]1OC[C@H](C)N1S(=O)(=O)c1ccc(C)cc1,inactive
2,C=C1C(=O)[C@]23C[C@H]1CCC2[C@@]1(C)C(C[C@@H]3O)[C@](C)(C(=O)O)CC[C@@H]1O (stereo partly specified),18.4 µM (active)
3,CCCCCCCCCCOC(=O)Cn1c(COc2cccc(OC)c2)[n+](C)c2ccccc21,inactive
4,Cc1ccc(NC(=S)N(CCN2CCCCC2)Cc2ccco2)cc1C,inactive
5,Cc1ccccc1OCCOc1ccc([N+](=O)[O-])cc1/C=N/n1cnnc1,2.31 µM (active)
6,COc1ccc(C)cc1S(=O)(=O)N1CCN(S(=O)(=O)c2cc(C(=O)O)ccc2C)CC1,inactive
7,Cn1cccc1/C=N/NC(=O)c1ccc(OC(F)(F)C(F)F)cc1,inactive
8,COc1ccc2sc(-c3ccc(S(C)(=O)=O)cc3)c(C#Cc3cncn3C)c2c1,20.6 µM (active)
9,O=C(C1CCN(S(=O)(=O)c2cccs2)CC1)N1CCCCCC1,inactive
10,CCOC1=C2[C@H]([C@H]3C(=O)N(c4ccccc4)C(=O)[C@H]3C1)[C@@H](c1ccccc1)N(S(=O)(=O)c1ccc(C)cc1)[C@H]2c1ccccc1,inactive
11,COc1cc(SC#N)ccc1N=Cc1c(C)[nH]n(-c2ccc(C)cc2)c1=O,25.9 µM (active)
12,COc1cccc(/C=N/Nc2cc(C)nc(-c3ccccc3O)n2)c1O,8.2 µM (active)
13,CC(C)(O)C#Cc1ccc(CN2CCC(CO)(CCc3ccccc3)CC2)cc1,inactive
14,CCCCCCn1c(=O)n2n(c1=O)C[C@]1(OC(=O)NCc3ccc(OC)c(OC)c3)CN(S(=O)(=O)c3ccc(C)cc3)C[C@]1(O)C2,inactive
15,CC(C)CN1C(=O)CN(S(C)(=O)=O)CC1(C)C(=O)NCc1ccccc1 (stereo unspecified),inactive
16,COc1ccc(CN2C(=O)C(CC(=O)NCc3cccc4ccccc34)CC(C(=O)N3CCOCC3)=C2C)cc1 (stereo unspecified),inactive
17,CCCCOCCCNC(=O)C[C@@H]1C[C@@]2(C(=O)OCC)CCCC=C2N(CCC2=CCCCC2)C1=O,16.4 µM (active)
18,Cc1ccc(C(=O)Nc2c(-c3ccccc3)[nH][nH]c2=O)cc1,inactive
19,COc1ccc(Cc2nnc(NC(=O)Cc3cccs3)s2)cc1,inactive
20,O=S1(=O)CC(N2CCN(CCO)CC2)CN1Cc1cn(Cc2ccc(Cl)cc2)nn1 (stereo unspecified),inactive
21,CCOC(=O)[C@]12CCCC=C1N(CCC1=CCCCC1)C(=O)[C@H](CC(=O)N1CCSCC1)C2,inactive
22,COC(=O)CCCCC1=CCC2C(=O)C=C(O)C2C1 (stereo unspecified),inactive
23,c1cc(-c2ccc3[nH]ccc3c2)n2ccnc2c1,inactive
24,CCCNC(=O)C1(C)CCN(Cc2csc(-c3ccc(Cl)cc3)n2)C1 (stereo unspecified),inactive

row,Compound,Potency
1,CC1(C(=O)NCc2ccccc2)CN(S(C)(=O)=O)CC(=O)N1CC(F)(F)F (stereo unspecified),inactive
2,N#Cc1ccc(C(=O)Nc2nc(-c3cccs3)c(C(=O)C(F)(F)F)s2)cc1,2.91 µM (active)
3,Cc1ccc(N/N=C2\COC(C)(C)CC2=O)cc1,inactive
4,CCOC(=O)N1CCN(CCC(=O)Nc2ccccc2)CC1,inactive
5,Cc1ccc(NC(=O)Cn2sc3ccccc3c2=O)cc1,inactive
6,COc1cccc(C(=O)Nc2ccc(N3CCN(C(=O)c4ccco4)CC3)cc2)c1,23.1 µM (active)
7,COc1cccc(C(=O)Nc2ccc(N3CCCC3)cc2)c1,20.6 µM (active)
8,Cc1onc(-c2c(Cl)cccc2Cl)c1C(=O)NNC(=O)c1c(-c2c(Cl)cccc2Cl)noc1C,inactive
9,CC(C)(C)c1ccc(S(=O)(=O)NC(=O)C2(C)CCN2C(=O)CC2CC2)cc1 (stereo unspecified),inactive
10,O=C(Nc1nnc(SCc2ccccc2Cl)s1)c1cccc([N+](=O)[O-])c1,18.4 µM (active)
11,COc1ccc(NC(=O)COC(=O)C2COc3ccccc3O2)cc1 (stereo unspecified),inactive
12,Cn1nccc1NC(=O)Nc1ccc(OC(F)(F)F)cc1,inactive
13,Cc1cccc(C(=O)Nc2nnc(S(=O)(=O)N3CCCCCC3)s2)c1,inactive
14,Cc1ccc(NC(=S)NCCc2ccc(Cl)cc2)c(C)c1,inactive
15,O=C(COc1cccc(Cl)c1)NCc1ccccc1,inactive
16,O=C(NCc1ccccc1Cl)c1csc([C@@H]2O[C@H](CO)[C@@H](O)[C@H]2O)n1,inactive
17,COc1ccccc1N1CCN(C(=O)c2ccc(Cl)c(S(=O)(=O)N3CCCC3)c2)CC1,inactive
18,CCOc1ccc(C(CC(=O)O)NC(=O)Cc2ccccc2)cc1OC (stereo unspecified),inactive
19,COc1cccc(NC(=O)COC(=O)CCOc2ccccc2OC)c1,inactive
20,CCC(=O)NCc1cc(-c2nn(C)c(=O)c3ccccc23)ccc1OC,inactive
21,CN(c1ccccc1)S(=O)(=O)c1cc(C(=O)Nc2nc3ccccc3[nH]2)ccc1Cl,inactive
22,CCCCCC(O)c1cccc(OCc2ccc3ccccc3n2)c1 (stereo unspecified),14.6 µM (active)
23,O=C(c1ccc2c(=O)n(Cc3ccco3)c(=S)[nH]c2c1)N1CCCC1,inactive
24,O=c1[nH]c(N2CCN(Cc3ccc4c(c3)OCO4)CC2)nc2c1CCCC2,inactive

row,Compound,Potency
1,CCOC(=O)[C@]12CCC=C1N(Cc1ccco1)C(=O)[C@H](CC(=O)N1CCSCC1)C2,inactive
2,N#Cc1c(NC(=O)CCCl)sc2c1CCCCC2,23.1 µM (active)
3,CC(=O)Nc1cc(-c2ccccc2N(C)C)cn2c(-c3ccc(F)c(Cl)c3)cnc12,29.1 µM (active)
4,OCCc1ccc(NCCc2ccco2)cc1,inactive
5,CC(C)c1cc(CN2CCOCC2)cc(C(C)C)c1O,inactive
6,CCOC1=C2[C@@H](CN(S(=O)(=O)c3ccc(C)cc3)[C@H]2c2ccccc2F)[C@H]2C(=O)N(Cc3ccccc3)C(=O)[C@H]2C1,inactive
7,O=C(C(=O)N1CCN(c2ccccc2)CC1)c1ccc2c(c1)OCO2,inactive
8,N#CCCN(C(=O)Nc1ccc(Cl)c(Cl)c1)C1CCCCC1,inactive
9,Nc1ncnc2c1ncn2[C@@H]1O[C@H](C(=O)NCC(F)(F)F)[C@@H](O)[C@H]1O,inactive
10,CCCCCCCCCCOC(=O)Cn1c(COc2ccc(C)cc2)[n+](C)c2ccccc21,18.4 µM (active)
11,O=C(NC(=S)NC1CCCCC1)c1ccc(Cl)cc1,inactive
12,Cc1cccc(C)c1-n1nnnc1C(CCc1ccccc1)N1CCN(C/C=C/c2ccccc2)CC1 (stereo unspecified),inactive
13,COC(=O)Cn1cc(/C=C/[N+](=O)[O-])c2ccccc21,18.4 µM (active)
14,O=C(Cc1ccccc1)Nc1ccc(NC(=O)c2cccnc2)cc1,inactive
15,COC(=O)c1ccc2c(c1)S(=O)(=O)NC2C (stereo unspecified),inactive
16,COC(=O)CC1=NN(c2ccccc2)C(=O)C1,inactive
17,Cc1cc(=O)oc2cc(OCC3CC(c4ccccc4Cl)=NO3)ccc12 (stereo unspecified),0.708 µM (active)
18,COc1cc(NC(=O)C2=C(C)OCCS2)c(Cl)cc1C(=O)NCCCN1CCCC(C)C1 (stereo unspecified),inactive
19,CCOC(=O)c1c(C)[nH]c2c1-c1ccccc1C(=O)C2=O,2.91 µM (active)
20,NC(=O)c1ccccc1N(Cc1ccccc1)S(=O)(=O)c1ccccc1,inactive
21,COC(=O)[C@H]1C[C@H](OC(=O)NCc2ccccc2)[C@@]2(O)CN(S(=O)(=O)c3ccc(C)cc3)CC2[C@H]1C(=O)OC (stereo partly specified),inactive
22,COc1cc(NC(=O)c2cncc(-c3ccc(C#N)cc3)c2)cc(C(=O)Nc2cccc(C(F)(F)F)c2)c1,inactive
23,COc1cccc(-c2cccc(NC(=O)C3CCN(C4CCC4)CC3)c2)c1,inactive
24,Cc1ccc(S(=O)(=O)N2C[C@H]3C(=O)C[C@@H](c4cccc5ccccc45)N(S(=O)(=O)c4ccc(C)cc4)[C@H]3C[C@H]2c2ccc(Cl)cc2)cc1,inactive
